Experimental data: PubChem BioAssay (NCATS)
Records with an inconclusive call do not appear. The source made the active and inactive calls. Calls come from the whole dose curve; as a rule, active = well fitted inhibition curve with a large enough effect; inconclusive = small, poorly fitted or top-dose-only effect; inactive = flat fitted curve, though single readings scatter. *1 amine or outer side, *2 acyl side, *3 side chain or, on linkers, in order; H or OH if unused. Where a SMILES comes first, the peptide text is derived from it. Bridges are numbered along the chain shown (N, C = ends). [ ]: non-standard residue; d: D form. The star is where a group is joined. ξ: configuration not given here. X10 = NC1=NCCC(C(N[*:1])C(=O)[*:2])N1; ΔAla(3-NHCONH2) = NC(=O)NC=C(N)C(=O)O; ξβ3hOrn = NCCCC(N)CC(=O)*; Dap = NC[CH](N)C(=O)O

Key:
CRL-7250 = normal cell line; assay: Cytotoxic Profiling of Annotated Libraries Using Quantitative High-Throughput Screening (AID 1296008); details: Five cell lines viability, CellTiter-Glo ATP luminescence, 48-72 h; max response: hits give low values; for max response: % is set by controls: 0 for no effect and ±100 for the full control effect
Method in brief: (§1)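 Cytotoxicity was measured as CellTiter-Glo ATP luminescence, read after 10 min at room temperature. Compound treatment of the cells lasted 48 or 72 hr at 37 degrees Celsius in a qHTS format.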

HEK293 = assay: as above; details: Five cell lines viability, CellTiter-Glo ATP luminescence, 48-72 h; max response: hits give low values
Method in brief: as §1

HaCat [1] = assay: as above; details: Five cell lines viability, CellTiter-Glo ATP luminescence, 48-72 h; max response: hits give low values
Method in brief: as §1

NIH3T3 = assay: as above; details: Five cell lines viability, CellTiter-Glo ATP luminescence, 48-72 h; max response: hits give low values
Method in brief: as §1

HACAT [2] = assay: qHTS assay to identify novel small-molecules to repurpose for Merkel cell carcinoma treatment (AID 1296009); details: MCC and control cell lines, CellTiter-Glo viability, 72 h; at 44.8 µM (top of the series) unless noted
Method in brief: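 After compound transfer in DMSO, plates were kept 72 hr at 37 degree celsius. Luminescent ATP signal from CellTiter-Glo served as viability measure, normalized against DMSO and no-cell controls.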

Measured: max response
Note: nearly all actives have a fitted effect of over 60% in size.

CSCC[C@H](NC(=O)[C@H](Cc1c[nH]c2ccccc12)NC(=O)CCNC(=O)OC(C)(C)C)C(=O)N[C@@H](CC(=O)O)C(=O)N[C@@H](Cc1ccccc1)C(N)=O
inactive: CRL-7250 0.728% | HEK293 0.664% | HaCat [1] -2.67% | NIH3T3

COc1cc(/C=C/C(N)=O)cc(OC)c1OC
inactive: CRL-7250 | HEK293 | HaCat [1] 2.61% | NIH3T3

NCCCC(N)CC(=O)NCC1NC(=O)C(CO)NC(=O)C(N)CNC(=O)C(C2CCN=C(N)N2)NC(=O)C(=CNC(N)=O)NC1=O (stereo not drawn) (H-[Dap]S[Dap](ξβ3hOrn)[ΔAla(3-NHCONH2)][X10]; lactam 1-C; configuration not given here)
inactive: CRL-7250 -12.1% | HEK293 -7.39% | HaCat [1] -10.9% | NIH3T3 -5.75%

O=C(O)c1cn(C2CC2)c2cc(Cl)c(F)cc2c1=O
inactive: CRL-7250 | HEK293 -5.06% | HaCat [1] | NIH3T3 | HACAT [2]

O=C(C1CCCCC1)N1CC(=O)N2CCCc3ccccc3C2C1 (configuration not stated)
inactive: all assays above

COC(=O)c1cc(S(N)(=O)=O)ccc1OC
inactive: CRL-7250 -27.4% | HEK293 4.21% | HaCat [1] | NIH3T3 | HACAT [2]

Cc1cc(CCCOc2c(C)cc(-c3noc(C(F)(F)F)n3)cc2C)on1
inactive: CRL-7250 | HEK293 -24.5% | HaCat [1] | NIH3T3 | HACAT [2]
